Assay results from PubChem BioAssay (EPA / NIEHS).
“And” between values parts separate entries of the source, which are not always exact repeats. Equal values may be shown once. More than one record can exist for a structure, and the calls need not agree. The source made the active and inactive calls. Rule for the calls: active = hit-call score of the fitted dose curve at least 0.9, where 1 is the maximum; inactive = score below 0.9.

Experiments:
[1] = ATG_CRE_CIS: Attagene CIS-FACTORIAL HepG2 Assay for human cAMP Responsive Element (CRE) binding protein 3 (AID 2282926); conditions: HepG2 CRE cis-reporter, Attagene multiplexed mRNA; actives raise or lower the signal
How it was run: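 We dosed HepG2 cells bearing multiple cis-promoter reporter units for 24 h and measured reporter mRNA by RT-PCR with capillary electrophoresis detection. Bidirectional concentration-response fitting used DMSO as negative control.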

[2] = biological target: CCAAT/enhancer-binding protein beta (Homo sapiens) (UniProt P17676); assay: ATG_C_EBP_CIS: Attagene CIS-FACTORIAL HepG2 Assay for human CCAAT/Enhancer Binding Protein (C/EBP) beta (AID 2282927); conditions: HepG2 Attagene cis-factorial transcription factor reporter; actives raise or lower the signal
How it was run: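 Following a 24 h incubation with test chemical, transfected HepG2 cells yielded RNA whose reporter transcripts were quantified by RT-PCR and fluorescent capillary electrophoresis, with DMSO serving as baseline for bidirectional fitting.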

[3] = ATG_CMV_CIS: Attagene CIS-FACTORIAL HepG2 Assay for human CMV (Internal Marker) (AID 2282928); conditions: HepG2 CMV promoter reporter, transcription factor profiling; actives raise or lower the signal;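 note: endpoint acts as a background internal control marker rather than a target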
How it was run: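 Cell system: HepG2, transiently transfected multiple reporter units under cis promoters. Exposure: 24 h. Detection: RT-PCR, FAM labeling, HpaI digestion, capillary electrophoresis. Analysis: bidirectional, DMSO baseline.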

[4] = ATG_DR4_LXR_CIS: Attagene CIS-FACTORIAL HepG2 Assay for human Liver X Receptor (LXR), DR4 submotif (AID 2282929); conditions: HepG2 Attagene DR4 cis-reporter, mRNA transcription; actives raise or lower the signal
How it was run: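 Endogenous factor activity at a DR4 cis-element is read as reporter mRNA in transiently transfected HepG2 cells. Exposure lasts 24 h; transcripts are amplified, fluorescently labelled and sized by capillary electrophoresis, with DMSO as baseline.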

[5] = biological target: Aryl hydrocarbon receptor (Homo sapiens) (UniProt P35869); assay: ATG_Ahr_CIS: Attagene CIS-FACTORIAL HepG2 Assay for human Aryl Hydrocarbon Receptor (Ahr) (AID 2282930); conditions: HepG2 AhR cis-factorial reporter transcription; actives raise or lower the signal
How it was run: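 Values derive from bidirectional fitting against DMSO negative control. Underlying signal: cis-element reporter mRNA in transiently transfected HepG2, harvested 24 h post-dose and measured by RT-PCR plus capillary electrophoresis.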

[6] = ATG_AP_1_CIS: Attagene CIS-FACTORIAL HepG2 Assay for human Activator Protein 1 (AP-1) (AID 2282931); conditions: HepG2 Attagene cis-factorial AP-1 reporter mRNA; actives raise or lower the signal
How it was run: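 Fluorescence of labelled PCR fragments separated by capillary electrophoresis gives reporter mRNA levels. HepG2 with transfected cis-regulated reporter units, 24 h exposure; DMSO serves as baseline for bidirectional curve fits.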

[7] = ATG_AP_2_CIS: Attagene CIS-FACTORIAL HepG2 Assay for human Activator Protein 2 (AP-2) (AID 2282932); conditions: HepG2 AP-2 cis-reporter, Attagene transcription factor profiling; actives raise or lower the signal
How it was run: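 HepG2 cells were transiently transfected with multiple cis-promoter reporter transcription units and dosed for 24 h. Reporter mRNA was measured by RT-PCR with capillary electrophoresis fluorescence; bidirectional fits relative to DMSO baseline.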

[8] = ATG_BRE_CIS: Attagene CIS-FACTORIAL HepG2 Assay for human Bone Morphogenetic Protein (BMP) Response Element (BRE) (AID 2282933); conditions: HepG2 BMP response element reporter, Attagene transcription factor profiling; actives raise or lower the signal
How it was run: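 HepG2 cells transiently transfected with multiplexed cis-element reporter units were dosed with chemical for 24 h. Reporter mRNA was measured by RT-PCR with fluorescent labelling, HpaI digestion and capillary electrophoresis; bidirectional fitting relative to DMSO.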

[9] = biological target: Retinoic acid receptor alpha (Homo sapiens) (UniProt P10276); assay: ATG_DR5_RAR_CIS: Attagene CIS-FACTORIAL HepG2 Assay for human Retinoic Acid Receptor Alpha (RARE), DR5 submotif (AID 2282934); conditions: HepG2 Attagene cis-factorial RARE DR5 reporter, mRNA; actives raise or lower the signal;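 for AC50: reporter responds to endogenous RAR alpha beta and gamma in HepG2 not RARA alone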
How it was run: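 Endpoint fitted in both directions relative to DMSO as negative control. It reflects DR5 cis-element reporter mRNA induction in transiently transfected HepG2 cells, measured 24 h after dosing through RT-PCR and fluorescent capillary electrophoresis.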

[10] = biological target: Transcription factor E2F1 (Homo sapiens) (UniProt Q01094); assay: ATG_E2F_CIS: Attagene CIS-FACTORIAL HepG2 Assay for human E2F Transcription Factor 1 (AID 2282935); conditions: HepG2 Attagene cis-reporter, E2F reporter RNA transcripts; actives raise or lower the signal
How it was run: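 HepG2 cells transiently transfected with multiplexed cis-element reporter units, dosed for 24 h. Reporter mRNA measured by RT-PCR, 6-FAM primer-extension labeling, HpaI digestion and capillary electrophoresis; bidirectional fit versus DMSO baseline.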

Measured: AC50

Retinoic acid receptor alpha (Homo sapiens), sequence (P10276 whole entry, looked up): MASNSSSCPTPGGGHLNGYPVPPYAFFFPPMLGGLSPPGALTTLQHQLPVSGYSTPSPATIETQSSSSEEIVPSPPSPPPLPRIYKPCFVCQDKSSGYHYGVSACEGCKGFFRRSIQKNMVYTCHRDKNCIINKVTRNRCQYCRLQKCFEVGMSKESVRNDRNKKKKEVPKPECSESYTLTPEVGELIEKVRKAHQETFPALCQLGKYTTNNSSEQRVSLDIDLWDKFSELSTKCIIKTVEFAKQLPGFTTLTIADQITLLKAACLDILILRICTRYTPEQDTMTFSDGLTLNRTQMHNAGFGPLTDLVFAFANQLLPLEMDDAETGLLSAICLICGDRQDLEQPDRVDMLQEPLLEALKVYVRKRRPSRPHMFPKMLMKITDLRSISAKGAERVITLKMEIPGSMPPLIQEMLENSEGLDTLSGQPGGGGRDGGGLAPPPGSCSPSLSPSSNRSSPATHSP
Transcription factor E2F1 (Homo sapiens), sequence (Q01094 whole entry, looked up): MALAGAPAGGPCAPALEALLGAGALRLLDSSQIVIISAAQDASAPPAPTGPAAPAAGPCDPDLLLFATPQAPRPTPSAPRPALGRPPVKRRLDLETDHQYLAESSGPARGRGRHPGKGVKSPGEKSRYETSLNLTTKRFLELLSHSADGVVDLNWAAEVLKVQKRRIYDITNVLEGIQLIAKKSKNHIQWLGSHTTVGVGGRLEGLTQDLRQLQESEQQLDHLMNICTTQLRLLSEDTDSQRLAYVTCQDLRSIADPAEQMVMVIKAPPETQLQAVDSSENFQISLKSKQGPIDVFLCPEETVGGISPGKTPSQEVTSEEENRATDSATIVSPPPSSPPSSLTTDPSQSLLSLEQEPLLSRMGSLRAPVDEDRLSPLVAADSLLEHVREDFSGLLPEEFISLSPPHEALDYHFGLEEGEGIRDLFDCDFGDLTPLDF
Aryl hydrocarbon receptor (Homo sapiens), sequence (P35869 whole entry, looked up): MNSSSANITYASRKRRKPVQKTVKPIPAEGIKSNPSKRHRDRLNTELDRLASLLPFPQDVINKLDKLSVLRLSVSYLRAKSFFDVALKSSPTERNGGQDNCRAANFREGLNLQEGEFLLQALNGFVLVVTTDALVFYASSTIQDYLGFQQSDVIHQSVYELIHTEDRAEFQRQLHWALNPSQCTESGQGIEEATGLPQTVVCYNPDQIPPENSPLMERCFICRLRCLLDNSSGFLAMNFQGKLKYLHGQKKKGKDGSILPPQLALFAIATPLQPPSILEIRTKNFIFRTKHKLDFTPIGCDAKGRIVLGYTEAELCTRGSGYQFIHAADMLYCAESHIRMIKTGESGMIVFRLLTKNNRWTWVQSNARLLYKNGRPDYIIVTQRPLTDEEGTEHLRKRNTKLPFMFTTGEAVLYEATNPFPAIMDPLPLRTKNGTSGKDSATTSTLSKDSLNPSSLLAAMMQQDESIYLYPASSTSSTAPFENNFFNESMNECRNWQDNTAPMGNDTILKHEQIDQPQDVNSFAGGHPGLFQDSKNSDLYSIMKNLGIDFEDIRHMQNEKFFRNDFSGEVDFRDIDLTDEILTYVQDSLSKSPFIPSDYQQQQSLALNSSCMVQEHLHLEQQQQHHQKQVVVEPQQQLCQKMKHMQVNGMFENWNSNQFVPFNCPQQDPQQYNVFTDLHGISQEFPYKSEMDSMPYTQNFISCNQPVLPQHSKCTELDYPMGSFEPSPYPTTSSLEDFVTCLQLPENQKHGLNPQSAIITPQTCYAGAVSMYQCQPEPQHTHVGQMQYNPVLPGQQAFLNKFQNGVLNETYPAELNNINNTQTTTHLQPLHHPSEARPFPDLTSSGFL
CCAAT/enhancer-binding protein beta (Homo sapiens), sequence (P17676 whole entry, looked up): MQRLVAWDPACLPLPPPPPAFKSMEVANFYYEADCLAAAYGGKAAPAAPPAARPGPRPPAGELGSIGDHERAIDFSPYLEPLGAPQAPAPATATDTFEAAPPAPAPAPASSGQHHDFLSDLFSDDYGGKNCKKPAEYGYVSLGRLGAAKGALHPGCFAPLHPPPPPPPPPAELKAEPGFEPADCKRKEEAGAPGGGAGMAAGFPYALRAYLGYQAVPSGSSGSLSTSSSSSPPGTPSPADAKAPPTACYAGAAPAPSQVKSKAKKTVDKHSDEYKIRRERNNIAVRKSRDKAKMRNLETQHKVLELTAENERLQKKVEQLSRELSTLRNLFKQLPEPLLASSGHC

CCCCCCCCn1sccc1=O
active: [1] 14.4 µM | [3] 19.1 µM | [8] 11.6 µM
not listed: [9] | [10]
inactive: all other assays above

Nc1ccc(Cc2ccc(N)cc2)cc1
not listed: [10]
inactive: all other assays above

[O-][Cl+]O
inactive: all assays above

O=P(OCCCl)(OCCCl)OCCCl
not listed: [10]
inactive: all other assays above

CCC12COCN1COC2
not listed: [9]
inactive: all other assays above

CC(C)(O)c1cnn2c(-c3ccc(F)c(-c4c(F)cccc4C#N)c3)cnc2n1
active: [1] 40 µM | [4] 27.5 µM | [6] 67.1 µM
inactive: all other assays above

CC(C)N(Cc1ccccc1)C(=O)C(C)(C)C
not listed: [6] | [10]
inactive: all other assays above

Clc1ccc(C(c2ccc(Cl)cc2)C(Cl)Cl)cc1
active: [1] 54.5 µM | [2] 54.8 µM | [3] 52.9 µM | [4] 17.1 µM | [7] 54.5 µM
inactive: [5] | [8]

CC(C)(C)OOC(=O)c1ccccc1
active: [3] 74.8 µM | [6] 130 µM | [10] 158 µM
inactive: all other assays above

O=[N+]([O-])c1ccc(Oc2ccc(Cl)cc2Cl)cc1
active: [3] 100 µM | [4] 48.1 µM | [5] 68.6 µM | [8] 56.4 µM
not listed: [9]
inactive: all other assays above

O=C(Nc1ccccc1)c1ccccc1I
active: [4] 157 µM
not listed: [10]
inactive: all other assays above

N#CC(Br)(Br)C(N)=O
active: [5] 55.2 µM
not listed: [10]
inactive: all other assays above

COP(=S)(OC)SCN1C(=O)c2ccccc2C1=O
not listed: [9]
inactive: all other assays above

CCCCCOC(=O)c1ccccc1C(=O)OCCCCC
active: [4] 150 µM | [6] 77.2 µM
not listed: [9]
inactive: all other assays above

O=C(Oc1ccc(Br)cc1)N1CCN2CCC1CC2
not listed: [10]
inactive: all other assays above

CCOC(=O)[C@]1(c2ccccc2)Oc2ccccc2[C@@H]1N
active: [1] 20.3 µM | [2] 33 µM | [3] 33 µM | [4] 52.4 µM | [6] 40 µM | [7] 55.1 µM | [8] 22.5 µM | [9] 13.6 µM
inactive: [5]

OCCOCCO
active: [6] 0.00963 µM
not listed: [10]
inactive: all other assays above

[Cl-].[Cl-].[Hg+2]
active: [4] 33.4 µM
not listed: [9] | [10]
inactive: all other assays above

CC(O)CCO (stereo not given)
not listed: [10]
inactive: all other assays above

Cc1ccc([N+](=O)[O-])cc1
not listed: [9]
inactive: all other assays above

Brc1ccc(Oc2ccccc2)cc1
active: [4] 155 µM
not listed: [6] | [9] | [10]
inactive: all other assays above

C[C@]12C=CC3=C4CCC(=O)C=C4CC[C@H]3[C@@H]1CC[C@@H]2O
inactive: [1] | [2] | [3] | [4] | [5] | [7] | [8] | [10]
active: [1] 68.8 µM | [2] 18 µM | [3] 28.3 µM | [4] 19.8 µM | [5] 19.8 µM and 35.7 µM | [7] 19.8 µM and 26.5 µM and 7.78 µM

Nc1ccc(N=Nc2ccccc2)cc1
active: [5] 25.4 µM | [7] 169 µM | [8] 59.4 µM
inactive: all other assays above

CO[C@@H]1[C@H](OC(=O)NC(=O)CCl)CC[C@]2(CO2)[C@H]1[C@@]1(C)O[C@@H]1CC=C(C)C
active: [4] 10.2 µM
inactive: all other assays above

c1ccc(N=Nc2ccccc2)cc1
active: [4] 100 µM | [5] 125 µM
inactive: all other assays above

Nc1cc(Cl)cc(C(=O)O)c1Cl
active: [5] 58 µM
not listed: [6] | [10]
inactive: all other assays above

Cc1ccc(N=C=O)cc1N=C=O
inactive: all assays above

CC(C)COC(=O)c1ccccc1C(=O)OCC(C)C
active: [3] 67.5 µM | [4] 73 µM | [8] 110 µM
not listed: [1] | [6]
inactive: all other assays above

N#CC(Br)Br
not listed: [1] | [6] | [10]
inactive: all other assays above

COc1cc(C=O)cc2c1[C@H](COC(N)=O)[C@]1(OC(C)=O)ON2C[C@H]2[C@@H]1N2C(C)=O
inactive: [3] | [8]
active: [2] 61 µM | [4] 0.0512 µM | [5] 0.314 µM | [6] 61.4 µM | [7] 33.4 µM | [10] 61.5 µM

CN(C)[C@@H]1C(=O)C(C(N)=O)=C(O)[C@@]2(O)C(=O)C3=C(O)c4c(O)cccc4[C@@](C)(O)[C@H]3C[C@@H]12
inactive: [2] | [4] | [5] | [7] | [8]
active: [3] 137 µM

ClC1=C(Cl)[C@]2(Cl)[C@H]3[C@H]([C@@H]4C=C[C@H]3C4)[C@@]1(Cl)C2(Cl)Cl
active: [3] 45.6 µM | [4] 25.9 µM
inactive: [2] | [5] | [7] | [8]

Oc1ccccc1Cl
not listed: [1] | [9]
inactive: all other assays above

[As]#[In]
active: [5] 65 µM
not listed: [1] | [6]
inactive: all other assays above

CCCSC(=O)N(CCC)CCC
not listed: [1] | [6] | [9]
inactive: all other assays above

COC(=O)c1ccccc1N
active: [5] 43.8 µM
inactive: [2] | [3] | [4] | [7] | [8]

CN(C)C(=O)Nc1ccc(Cl)cc1
active: [5] 58.5 µM
not listed: [1] | [6] | [9]
inactive: all other assays above

C[N+](C)(C)CC1CO1 (stereo not given)
not listed: [1] | [6]
inactive: all other assays above

CN(C)c1ccc(C(=O)c2ccc(N(C)C)cc2)cc1
active: [5] 65.5 µM
not listed: [1] | [6] | [10]
inactive: all other assays above

CCC[CH2][Sn]([Cl])([CH2]CCC)[CH2]CCC
inactive: [5] | [7] | [8]
active: [2] 0.097 µM | [3] 0.552 µM | [4] 0.412 µM

O=C(O)C1C2CCC(O2)C1C(=O)O (stereo not given)
active: [3] 77.8 µM | [6] 59 µM | [9] 75.4 µM
inactive: [2] | [4] | [7] | [8]

Oc1ccc2ccc3cccc4ccc1c2c34
inactive: [2] | [3] | [7] | [8] | [9]
active: [4] 11.1 µM

ClC1=C(Cl)C2(Cl)C3C(Cl)C=CC3C1(Cl)C2(Cl)Cl (stereo not given)
active: [3] 100 µM | [4] 40.1 µM
inactive: [2] | [5] | [7] | [8] | [9]

CC(C)(C)OOC(C)(C)CCC(C)(C)OOC(C)(C)C
active: [3] 90.1 µM | [4] 100 µM | [8] 161 µM
inactive: [2] | [7] | [9] | [10]

ClCCOCCCl
not listed: [1] | [6]
inactive: all other assays above

CNC(=O)Oc1cccc2c1OC(C)(C)C2
active: [5] 65.6 µM
not listed: [1]
inactive: all other assays above

CC(C)(C)C(O)(CCc1ccc(Cl)cc1)Cn1cncn1 (stereo not given)
inactive: [2] | [7] | [9]
active: [3] 122 µM | [4] 152 µM | [5] 52.3 µM | [8] 147 µM

O=[N+]([O-])C(Br)(CO)CO
active: [2] 156 µM | [9] 153 µM
not listed: [1] | [6]
inactive: all other assays above

c1ccc2c(c1)-c1cccc3cccc-2c13
inactive: [2] | [3] | [4] | [7] | [8] | [9]

C=CCc1ccc2c(c1)OCO2
not listed: [1] | [5] | [10]
inactive: all other assays above

Nc1ccc(Oc2ccc(N)cc2)cc1
not listed: [1]
inactive: all other assays above

CCN(CC)CCO
not listed: [1] | [6] | [9]
inactive: all other assays above

COC(=O)Nc1nc2ccccc2[nH]1
active: [5] 13.3 µM
not listed: [1] | [6]
inactive: all other assays above

Clc1ccc(C(c2ccc(Cl)cc2)C(Cl)(Cl)Cl)cc1
active: [3] 30.2 µM | [4] 27.6 µM
inactive: [2] | [5] | [7] | [8]

Nc1ccc(Cl)cc1N
active: [3] 6.32 µM | [5] 0.431 µM | [6] 9.15 µM
not listed: [1]
inactive: all other assays above
